Results on 10 molecules are retold here after the supplement of paper PMC8253809.

Holding throughout (assay): growth inhibition (% activity, log2 RLU normalised to DMSO / staurosporine); higher = more growth inhibition
Holding throughout (details): 33 µM

For one assay, the system named is DIPGX29 (H3.3 K27M diffuse intrinsic pontine glioma line). An outline of the steps:
(§1)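 pHGG cell lines and H9-derived neural stem cells were grown on Geltrex-coated 384-well plates. Approved drugs were added by pin tool at a single final concentration of about 33 μM, in triplicate, for 7 days at 37 °C, 5% CO2. CellTiter-Glo luminescence was log2-transformed and normalised per plate to % activity between solvent and positive control wells. The growth-inhibition value is the median over replicates.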

The test system of a further assay is DIPGX37 (H3.3 K27M diffuse intrinsic pontine glioma line). An outline of the steps: as §1
In a further assay the test system is DIPGX7 (H3.3 K27M diffuse intrinsic pontine glioma line). An outline of the steps: as §1
In a further assay the test system is DIPGX9 (diffuse intrinsic pontine glioma line). An outline of the steps: as §1
The subject of the next assay is HGGX39 (paediatric high-grade glioma line). The procedure, abridged:
as §1

In another assay the test system is HGGX6 (H3.3 G34R paediatric high-grade glioma line). The procedure, abridged: as §1
In another assay the test system is HNSC. The procedure, abridged: as §1
In a further assay the test system is SUDIPGIV (diffuse intrinsic pontine glioma line)
An outline of the steps: as §1

For a further assay, the system named is SUDIPGVI (diffuse intrinsic pontine glioma line)
The procedure, abridged:
as §1

For the next assay, the system named is SUDIPGXIII (diffuse intrinsic pontine glioma line)
An outline of the steps:
as §1

As to `C=C[C@]1(C)C[C@@H](OC(=O)CS[C@@H]2C[C@H]3CC[C@@H](C2)N3C)[C@]2(C)[C@H](C)CC[C@]3(CCC(=O)[C@H]32)[C@@H](C)[C@@H]1O`, the growth inhibition in the assay with DIPGX29 was 4.15%; with DIPGX37, 2.94%; with DIPGX7, 3.25%; in the assay with DIPGX9 it was 4.84%; in the assay with HGGX39, 11.9%; with HGGX6 it was 5.9%. In addition, the growth inhibition in the assay on HNSC came out at 7.78%; in the assay on SUDIPGIV, 12%; in the assay with SUDIPGVI it was 5.01%; in the assay on SUDIPGXIII, 5.37%.

As for `Cc1nc(-c2ccc(OCC(C)C)c(C#N)c2)sc1C(=O)O`, the growth inhibition in the assay on DIPGX29 was 0.052%; with DIPGX37, -0.105%; with DIPGX7 it was 1.2%; in the assay with DIPGX9, 1.34%; with HGGX39 it was 2.02%; in the assay with HGGX6, 3.15%. For the same molecule, the growth inhibition in the assay with HNSC is -1.07%; in the assay with SUDIPGIV it was -0.558%; in the assay on SUDIPGVI, -0.306%; with SUDIPGXIII it was 1.95%.

As for `Cc1ccc(S(=O)(=O)NC(=O)NN2CC3CCCC3C2)cc1` (stereo not given), the growth inhibition in the assay on DIPGX29 was 1.02%; with DIPGX37 it was 1.27%; in the assay with DIPGX7 it was 1.73%; with DIPGX9 it was 0.944%; in the assay with HGGX39, 1.58%; with HGGX6, -0.55%. The growth inhibition in the assay with HNSC is 35.3%; in the assay with SUDIPGIV, 1.96%; in the assay on SUDIPGVI, -4.19%; in the assay with SUDIPGXIII it was 0.367%.

For `Cc1nnc(C(C)C)n1C1C[C@H]2CC[C@@H](C1)N2CC[C@H](NC(=O)C1CCC(F)(F)CC1)c1ccccc1` (stereo in doubt), the growth inhibition is 0.752% with DIPGX29; 1.42% with DIPGX37; 6.87% in the assay with DIPGX7; 1.45% with DIPGX9; 1.14% in the assay on HGGX39; -3.69% in the assay with HGGX6. For the same molecule, the growth inhibition in the assay on HNSC is 45.9%; in the assay with SUDIPGIV, -0.251%; with SUDIPGVI, -0.429%; in the assay with SUDIPGXIII, -1.27%.

Take `C[C@](N)(Cc1ccc(O)c(O)c1)C(=O)O`: the growth inhibition was 0.0946% in the assay on DIPGX29; 1.72% in the assay with DIPGX37; -0.426% in the assay on DIPGX7; -0.748% with DIPGX9; -1.35% with HGGX39; -1.03% with HGGX6. In addition, the growth inhibition in the assay on HNSC was 0.654%; with SUDIPGIV, -0.812%; with SUDIPGVI, 1.41%; with SUDIPGXIII, -0.739%.

As to `CN1CCC(=C2c3ccccc3CCc3sccc32)CC1`, the growth inhibition in the assay on DIPGX29 is 2.69%; with DIPGX37 it was 1.01%; in the assay with DIPGX7, 1.97%; in the assay on DIPGX9 it was 2.15%; with HGGX39 it was 7.57%; in the assay with HGGX6 it was -1.66%. Besides, the growth inhibition in the assay on HNSC is 1.57%; in the assay with SUDIPGIV it was 3.73%; in the assay with SUDIPGVI, -0.736%; in the assay with SUDIPGXIII, 1.69%.

With `C[C@H]1C[C@@H]2[C@H]([C@@H](O)C[C@@]3(C)[C@H]2CC[C@]3(O)C(=O)CO)[C@@]2(C)C=CC(=O)C=C12`, the growth inhibition in the assay on DIPGX29 was -0.195%; with DIPGX37 it was 0.838%; in the assay with DIPGX7, -1.93%; in the assay with DIPGX9, 2.66%; in the assay on HGGX39, -0.0158%; in the assay on HGGX6, -2.28%. The growth inhibition with HNSC is -1.14%; in the assay on SUDIPGIV it was 5.2%; in the assay with SUDIPGVI, -0.182%; in the assay with SUDIPGXIII, 1.59%.

On to `Nc1nc(N)c2nc(-c3ccccc3)c(N)nc2n1`, for which the growth inhibition in the assay with DIPGX29 was 5.33%; in the assay on DIPGX37, 1.67%; in the assay with DIPGX7, 1.42%; in the assay with DIPGX9, 1.23%; with HGGX39 it was 3.58%; with HGGX6, 1.3%. Besides, the growth inhibition with HNSC was determined as 3.87%; with SUDIPGIV it was 3.03%; in the assay on SUDIPGVI, 5.65%; in the assay on SUDIPGXIII, 0.714%.

On to `CC(C)(OCc1nn(Cc2ccccc2)c2ccccc12)C(=O)O`, for which the growth inhibition with DIPGX29 is -3.94%; in the assay on DIPGX37, -1.16%; in the assay on DIPGX7 it was -1.8%; in the assay with DIPGX9, -2.2%; with HGGX39 it was -3.82%; in the assay on HGGX6 it was -4.18%. Moreover, the growth inhibition was -2.36% in the assay on HNSC, -3.25% in the assay with SUDIPGIV, -2.56% in the assay on SUDIPGVI and 0.0548% with SUDIPGXIII.

As to `Clc1ccc(C(Cn2ccnc2)OCc2ccc(Sc3ccccc3)cc2)c(Cl)c1` (stereo not given), the growth inhibition in the assay on DIPGX29 is 2.76%; in the assay on DIPGX37, 0.833%; in the assay on DIPGX7, 2.5%; with DIPGX9, 4.7%; in the assay on HGGX39, 11.8%; in the assay with HGGX6, 8.32%. For the same molecule, the growth inhibition was 14% in the assay with HNSC, 11.4% in the assay on SUDIPGIV, 2.82% with SUDIPGVI and 5.1% in the assay with SUDIPGXIII.
